Here are results for 13 molecules from PubChem BioAssay (NCATS).

SMILES strings stand for the structures. Records with an inconclusive call do not appear. The source made the active and inactive calls. The call rests on the fitted dose curve; in most records, active means well fitted cell-killing curve with a large enough effect; inconclusive means small, poorly fitted or top-dose-only effect; inactive means flat fitted curve, though single readings scatter.
Potency means the concentration at half of the fitted maximal effect.

The assay is described as follows: qHTS of pediatric cancer cell lines to identify multiple opportunities for drug repurposing: Primary screen for U-2 OS cells (AID 1347096). Further: nearly all actives have a fitted effect of over 50% in size.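 On activity change, negative = cytotoxic: plate controls were DMSO wells for no effect and bortezomib positive control wells for full effect.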 The note with it: U-2 OS viability, CellTiter-Glo luminescence, 48 h; series mostly up to 46 µM; activity change, negative = cytotoxic: at the top concentration. The gist of the method: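 Viability after 48 h compound treatment at 37C, 500-1,000 cells/well, read as ATP luminescence with CellTiter-Glo. Primary screens used 11-point (MIPE, 0.78 nM-46 µM) or 8-point (NPC, 0.59 nM-46 µM) final concentrations; follow-up screens used 11-point dilutions.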
As to `CNC(=O)c1c(F)cccc1Nc1nc(Nc2cc3c(cc2OC)CCN3C(=O)CN(C)C)nc2[nH]ccc12`, the “activity change, negative = cytotoxic” value was 18.7% (inactive).

For the molecule `COc1ccc2c(OCc3nnc4ccc(-c5ccccc5)nn34)ccnc2c1`, the “activity change, negative = cytotoxic” value is 11.8% (inactive). For the molecule `COc1cc(C)c(Sc2cnc(NC(=O)c3ccc(CNC(C)C(C)C)cc3)s2)cc1C(=O)N1CCN(C(C)=O)CC1` (stereo not drawn), the “activity change, negative = cytotoxic” value is 3.89% (inactive). In the case of `CC[C@@H]1C(=O)N(C)c2cnc(Nc3ccc(C(=O)NC4CCC(N5CCN(CC6CC6)CC5)CC4)cc3OC)nc2N1C(C)C` (stereo partly drawn), the Potency was 11.8 µM (active). On to `COc1cc2c(Oc3ccc(-c4cnc(Nc5ccc(F)cc5)n(C)c4=O)cc3F)ccnc2cc1OCCCN1CCOCC1`, for which the Potency is 14.8 µM (active). For `CCCNC(=O)Nc1ccc(Oc2ncnc3cc(OC)c(OC)cc23)cc1Cl`, the “activity change, negative = cytotoxic” value is -3.76% (inactive).

For `CCC1=C[C@@H]2CN(C1)Cc1c([nH]c3ccccc13)[C@@](C(=O)OC)(c1cc3c(cc1OC)N(C)[C@@H]1[C@@](O)(C(=O)OC)[C@H](OC(C)=O)[C@]4(CC)C=CCN5CC[C@]31[C@@H]54)C2`, the “activity change, negative = cytotoxic” value is 2.63% (inactive). For the molecule `Cc1cn(-c2cc(NC(=O)c3ccc(C)c(Nc4nccc(-c5cccnc5)n4)c3)cc(C(F)(F)F)c2)cn1`, the “activity change, negative = cytotoxic” value was 26.1% (inactive). On the same count and under the same terms, next, `COC(=O)Nc1nc2ccc(C(=O)c3ccc(F)cc3)cc2[nH]1`: -18.7% (inactive). On the same count and under the same terms, next, `Cc1ccc(CN2CCNCC2)cc1NC(=O)CNc1ccc(F)c(F)c1`: 8.76% (inactive); `O=C(O)[C@H](Cc1c[nH]c2ccccc12)N1C(=O)c2ccccc2C1=O`: 17.5% [at 92.7 µM] (inactive).

For `CS(=O)(=O)c1ccc(-c2cnc(N)c(C(=O)Nc3ccccc3)n2)cc1`, the “activity change, negative = cytotoxic” value was -3.32% (inactive). For the molecule `CC[C@@]1(O)C(=O)OCc2c1cc1n(c2=O)Cc2cc3cc(O)ccc3nc2-1`, the “activity change, negative = cytotoxic” value was 12.6% (inactive).
